Broadly, the inhibition is the change of the read-out against control, counted positive when it falls.

This note sets out measurements from PubChem BioAssay AID740 (SRMLSC, 2007).

About 65 (0.07%) of roughly 96,000 compounds were called active. What follows is part of a selection rich in actives, with near analogues and random picks from the rest. A number with no mark means an inactive call. Cut-off read from the data, not from the text of the source: active = inhibition above about 25%; inactive = the rest.

The assay is described as follows: unspecified inhibition readout at 50 µM (AID 740). As to conditions: unspecified screen; stronger effect = higher value.
With `Cc1nc2scc(-c3ccccc3)c2c(=O)n1/N=C/c1ccco1`, the inhibition result is “inactive”. Consider `O=C(O)c1cccc(COCC(F)(F)C(F)F)c1`, for which the inhibition entry was “inactive”. Turning to `CN1c2ccccc2C(O)=C(C(=S)Nc2ccccc2)S1(=O)=O`, the inhibition result is “inactive”.

Turning to `Cc1cc(C)n(CC(O)Cn2c(C)c(C)c3ccccc32)n1` (configuration not stated), the inhibition was 0.73%. Regarding `CC#CCCC(=O)N1C=Cc2ccccc2C1C#N` (configuration not stated), the inhibition entry is “inactive”. On to `O=C1CC(C(=O)Nc2ccccc2)C2(CCCC2)O1` (configuration not stated), for which the inhibition entry is “inactive”.

Turning to `CC(=O)Nc1cccc(C(=O)Nc2ccccc2C(=O)O)c1`, the inhibition was 0.32%. For the compound `COc1ccc(C(=O)C(CN2CCOCC2)c2ccccc2)cc1` (configuration not stated), the inhibition is 41.7% (active). Turning to `O=S(=O)(c1ccccc1)N1C2CCC1CC(O)(c1cccnc1)C2` (configuration not stated), the inhibition was 0.08%. `Cc1ccc(-c2nnc3ccc(SCC(=O)NCc4ccco4)nn23)cc1`: the inhibition was 2.76%. In the case of `NS(=O)(=O)c1ccc(CCNC(=O)[C@@H]2CCCN2S(=O)(=O)c2ccccc2F)cc1`, the inhibition was 0.35%.

For `O=C(c1cc(-c2ccc(Cl)cc2)n(-c2ccc(Cl)cc2)n1)N1CCOCC1`, the inhibition is 1.77%. For the compound `Cc1sc2nc3c4ccccc4c(NCc4ccco4)nn3c(=O)c2c1C`, the inhibition is 26.7% (active). Turning to `O=C(c1cc(-c2ccc(Cl)cc2)n(-c2cc(Cl)ccc2Cl)n1)N1CCOCC1`, the inhibition was 2.27%. As to `COc1ccc(Br)cc1C(=O)Nc1ccc(N2CCN(S(C)(=O)=O)CC2)cc1`, the inhibition is 0.77%. With `CCc1c(C)[nH]c2nc3ccccc3n2c1=O`, the inhibition was 1.48%.

Take `Cc1nnc(SCC(=O)N2c3ccccc3Sc3ccccc32)n1N`: the inhibition is 0.91%.

Take `O=C(NCc1ccco1)c1cc(S(=O)(=O)N2CCOCC2)ccc1Cl`: the inhibition is 0.08%. On to `NC(=O)c1c(NC(=O)CSc2nnc(Cc3ccccc3)n2Cc2ccco2)sc2c1CCC2`, for which the inhibition is 27% (active). As for `Cc1cc(C)cc(C(=O)N(c2ccccn2)C(C)c2ccco2)c1` (configuration not stated), the inhibition is 0.71%. Take `O=C(c1cc(-c2ccc(Cl)cc2)n(-c2ccc(Cl)cc2Cl)n1)N1CCOCC1`: the inhibition was 27.9% (active). In the case of `CCOC(=O)C1=C(C)Nc2nc(SC)nn2C1c1ccc(C(=O)OC)cc1` (configuration not stated), the inhibition was 0.25%. As to `Cc1ccc(/C=C2/SC(=S)N(CC(=O)Nc3ncc(Cc4ccc(C)cc4)s3)C2=O)cc1`, the inhibition was 0.58%.

Regarding `Cc1c(NC(=O)c2c(F)c(F)c(F)c(F)c2F)c(=O)n(-c2ccccc2)n1C`, the inhibition is 0.88%. Turning to `CS(=O)(=O)c1nc(-c2ccccc2)cc(C(F)(F)F)n1`, the inhibition entry was “inactive”. With `CNS(=O)(=O)c1cccc(C(=O)Nc2cccc(Cl)c2)c1`, the inhibition result was “inactive”. For the compound `Cc1cc(C(=O)CSc2nnnn2-c2ccc(Cl)cc2)c(C)n1CC1CCCO1` (configuration not stated), the inhibition was 0.29%. `Cc1ccc(C2NC(=O)NC3=C2CCc2ccccc23)cc1` (configuration not stated): the inhibition is 85.8% (active).

`COc1ccc(C2NC(=O)NC3=C2CCc2ccccc23)cc1` (configuration not stated): the inhibition is 66.1% (active). On to `O=C(CSc1ncccc1C(=O)O)NCCC1=CCCCC1`, for which the inhibition result was “inactive”.

`CCSc1nnc(-c2ccc(Cl)cc2Cl)o1`: the inhibition was 1.81%.

As to `CCOC(=O)CC(=O)CSc1nnc2sc3ccccc3n12`, the inhibition was 6.25%. With `COc1ccc2nnc(-c3ccccc3)n2n1`, the inhibition was 1.04%. Take `CC(C)(C)c1ccc(S(=O)(=O)n2c(CN3CCOCC3)nc3ccccc32)cc1`: the inhibition is 0.34%. In the case of `CN=C(Nc1cc(C)nn1CCC#N)c1ccc(F)cc1`, the inhibition was 0.15%. Turning to `CC(C)NC(=O)CSc1nnc2sc3ccccc3n12`, the inhibition is 29.1% (active).

As for `O=C1CSC(=S)N1c1cccnc1`, the inhibition entry was “inactive”. Regarding `CCC(C)NC(=O)Cn1nc([N+](=O)[O-])c(Cl)c1C` (configuration not stated), the inhibition is 0.92%. As for `Cn1c2ccccc2c(=O)c2c(=O)n(C3CCCCC3)c(-c3cccs3)nc21`, the inhibition is 47.1% (active). Turning to `Cc1c(NC(=O)c2cccc(F)c2)c(=O)n(-c2ccccc2)n1C`, the inhibition entry is “inactive”. As to `O=c1[nH]c2cccnc2n1Cc1ccccc1`, the inhibition was 88.8% (active). In the case of `O=C(COc1ccc(Cl)cc1Cl)N1CCN(C/C=C/c2ccccc2)CC1` it was 1.2%; in that of `C=CCn1c(-c2cccn(Cc3cccc(Cl)c3)c2=O)n[nH]c1=S`, 0.13%; in that of `Cc1cc(NS(=O)(=O)c2ccc(NC(=O)c3cc(-c4cccnc4)nc4ccc(Cl)cc34)cc2)no1`, 2.18%. As for `COC(=O)c1nc(-c2ccc(C)cc2)oc1N(C)C`, the inhibition entry was “inactive”.

In the case of `COc1c(C(C)C)cc(NC(C)=O)cc1C(C)C`, the inhibition was 87.4% (active). For `CCN(CC)c1ccc(NC(=O)c2cc(Cl)ccc2OC)cc1`, the inhibition entry was “inactive”. `CN1C(=O)c2cccc3c(S(=O)(=O)Nc4ccccn4)ccc1c23`: the inhibition is 3.37%.

On to `CC(C)(C)OC(=O)N[C@@H](Cc1ccccc1)c1nnc(SCC(=O)O)o1`, for which the inhibition was 0.84%. `COCCSc1ccccc1C(=O)N1CCOCC1`: the inhibition entry is “inactive”. As to `Cc1cc(NC(=O)CSc2nnc(CNc3ccc(F)cc3)n2C2CCCCC2)no1`, the inhibition was 26.7% (active).

Take `O=S(=O)(/C=C/c1ccccc1)n1cnc2ccccc21`: the inhibition was 0.11%. Take `COc1cc(C(=O)N2CCC(c3nc(-c4cccnc4)no3)CC2)cc(OC)c1OC`: the inhibition entry was “inactive”.

Consider `CC(=O)Cc1nsc(NC(=O)c2ccc(-c3ccccc3Cl)o2)n1`, for which the inhibition entry is “inactive”. On to `CCOC(=O)C1C(=O)NC(c2ccccc2)=NC1c1ccc(C(C)C)cc1` (configuration not stated), for which the inhibition was 1.01%. For the compound `Cc1ccc(NC(=O)C2=C(O)c3ccccc3N(C)S2(=O)=O)cc1`, the inhibition entry was “inactive”. To `CCOC(=O)/C=C1\SCC(=O)N1CC(=O)NC(C)C` belongs 0.15%; to `Cc1cc(C(=O)OCC(=O)Nc2ccc(S(=O)(=O)N3CCOCC3)cc2)c(C)o1`, “inactive”.

In the case of `CC(NC(=O)c1ccc(NS(C)(=O)=O)cc1)c1ccccc1` (configuration not stated), the inhibition was 1.26%. For `COc1cccc(CNC(=O)CCS(=O)(=O)c2cccc3nsnc23)c1`, the inhibition is 0.1%. As for `COCCn1c(SCC(=O)Nc2cc(C)cc(C)c2)nnc1C(C)C`, the inhibition is 1.46%. To `O=C(O)CSc1nnc(-c2ccncc2)n1-c1ccc(Cl)cc1` belongs “inactive”; to `COc1ccccc1Cn1c(=O)[nH]c2cccnc21`, “inactive”. For `COc1ccc(-c2nc3nc(C)c(Cc4ccccc4)c(=O)n3[nH]2)cc1`, the inhibition was 10.2%. Consider `COc1ccc(-c2noc(CCN3C(=O)c4ccccc4C3=O)n2)cc1OC`, for which the inhibition is 0.08%. In the case of `Cc1nc2scc(-c3ccco3)c2c(=O)n1/N=C/N(C)C` it was 25.3% (active). In the case of `Cc1ccc(S(=O)(=O)N(CC(=O)NC2CCCCCC2)c2ccccc2F)cc1`, the inhibition entry was “inactive”. In the case of `Cc1cccc(NC(=O)Cc2cccs2)n1` it was 0.37%; in that of `CCC1CCCCN1C(=O)Nc1ccc(F)cc1` (configuration not stated), 0.1%. With `COc1ccccc1Cn1c(=O)c2ccccc2n2c(SCc3csc(C)n3)nnc12`, the inhibition is 0.93%. To `O=C(c1cnn2c(C(F)(F)F)cc(-c3ccc(Br)cc3)nc12)N1CCOCC1` belongs 1.01%; to `CCS(=O)(=O)Nc1cccc(-c2nc3cccnc3s2)c1C`, 28.6% (active); to `CC(=O)Nc1ccc2c(c1)nc(CCN1CCOCC1)n2C`, “inactive”. Turning to `O=C(O)c1ccc(CSCc2ccccc2F)o1`, the inhibition result is “inactive”. Take `c1ccc(OCc2nnc3sc(C4COc5ccccc5O4)nn23)cc1` (configuration not stated): the inhibition entry is “inactive”. On to `COc1ccccc1NC(=O)C1CC(=O)OC1c1ccccc1` (configuration not stated), for which the inhibition entry was “inactive”.

`Cc1nc(C)c(C(=O)C2=C(O)C(=O)N(CCN(C)C)C2c2ccccc2)s1` (configuration not stated): the inhibition was 0.19%. As to `Cc1ccc(-c2csc3ncn(/N=C/N(C)C)c(=O)c23)o1`, the inhibition was 0.16%. Consider `COc1ccc(OC)c(-n2c(SCC(=O)Nc3cc(C)on3)nnc2-c2c[nH]c3ccccc23)c1`, for which the inhibition was 25.7% (active). For the compound `CCn1c(SCc2nc(-c3ccccc3)no2)nnc1-c1cccs1`, the inhibition is 0.11%. For the compound `O=C(NCc1cccs1)c1ccc(N2CCCCC2)nc1`, the inhibition is 26% (active). In the case of `CCN(CC)CCNc1ncnc2c1sc1nc(N3CCOCC3)c3c(c12)CC(C)(C)SC3` it was “inactive”; in that of `N#Cc1ccc2ccn(CC(=O)NC3CCCCC3)c2c1`, “inactive”.

On to `Cc1ccccc1NS(=O)(=O)c1ccc(C2CNC(=O)C2)cc1` (configuration not stated), for which the inhibition was 0.38%.

Turning to `CC(=O)Nc1sc(C)c(C)c1C(=O)OC1CCOC1=O` (configuration not stated), the inhibition result is “inactive”. Take `COc1ccc([C@H]2[C@H](C(=O)C(C)(C)C)N3N=Cc4ccccc4C3[C@]23N=C(c2ccccc2)OC3=O)cc1` (some centres not stated): the inhibition entry is “inactive”.

For `Cc1sc(-c2ccccn2)nc1OC(=O)c1ccc(Cl)cc1`, the inhibition entry is “inactive”. In the case of `O=C1CCCN1CCCNc1ccc(S(=O)(=O)N2CCCCC2)cn1` it was 0.14%; in that of `CCC(=O)N1CCN(c2ccccc2NC(=O)COc2ccccc2Cl)CC1`, “inactive”.

For the compound `CCNc1nc(NCC)nc(SCCOC(=O)COc2ccc(Cl)cc2Cl)n1`, the inhibition entry was “inactive”. For the compound `COC(=O)CSc1nnc([C@H](Cc2ccccc2)NC(=O)OC(C)(C)C)o1`, the inhibition was 0.67%. To `CCOC(=O)c1cnn(-c2ccccc2)c1-n1cccc1C(=O)C(=O)Nc1ccccc1C(F)(F)F` belongs 74.2% (active). For the compound `NC(=O)C1(N2CCCCC2)CCN(C(=O)CSc2nc(C(F)(F)F)cc(=O)[nH]2)CC1`, the inhibition was 1.15%.

Consider `O=C(COc1ccccc1)Nc1ccc(-c2nnc(-c3ccco3)o2)cc1`, for which the inhibition result is “inactive”. In the case of `Cc1nc2ccccc2c(=O)n1C1CCCCCC1`, the inhibition was 1.75%. Consider `Cn1nc([N+](=O)[O-])nc1Sc1nnc(-c2ccccc2)o1`, for which the inhibition is 28.3% (active). In the case of `O=C(O)CCS(=O)(=O)c1nc(-c2cccs2)cc(C(F)(F)F)n1`, the inhibition entry is “inactive”. As to `CN(C)c1cccc(C(=O)Nc2ccc3nc4n(c(=O)c3c2)CCCCC4)c1`, the inhibition is 26.5% (active).

With `Cc1ccc2nc(NC(=O)C3CCN(S(=O)(=O)c4cccs4)CC3)sc2c1`, the inhibition is 2.46%. For the compound `COCCCNC(=O)CCn1c(=O)c2ccccc2n(CC(=O)Nc2c(C)cccc2C)c1=O`, the inhibition is 1.13%. In the case of `CCS(=O)(=O)Nc1ccc(-c2ccc(NS(=O)(=O)CC)c(OC)c2)cc1OC` it was 0.7%; in that of `COc1ccc(OC)c(C2=NOC(C(=O)Nc3cc(C)nn3-c3ccccc3)C2)c1` (configuration not stated), 48.2% (active).
